# Data reported in article PMC4552634, “A New Set of Chemical Starting Points with Plasmodium falciparum Transmission-Blocking Potential for Antimalarial Drug Discovery” (PLoS ONE, 2015).
# In all, about 13,000 compounds went through this assay and about 3,200 (25%) showed an effect of 50% or more. The list shows a part of the results.
# Test system: P. falciparum stage V gametocytes
# Design: BacTiter-Glo ATP luminescence viability of purified stage V gametocytes in 384-well plates, per cent inhibition versus DMSO
# Conditions: 48 h, 5 µM; inhibitor
row,Structure (SMILES),% Inhibition [%]
1,N#Cc1cc(C(=O)c2cc(Cl)ccc2O)cn(-c2cccc(C(F)(F)F)c2)c1=O [TCMDC-124543],16.34
2,Cc1ccc(CN2CCN(c3cc4c(cc3Cl)CCN4C(=O)Cc3ccc(NC(=O)c4ccc(C(F)(F)F)cc4)cc3)CC2)cc1 [TCMDC-139509],28.44
3,CCNc1cc(C)nc(Nc2ccc(C)cc2)n1 [TCMDC-134007],5.581
4,CC(C)NCc1ccc(-c2ccc(-c3nc4cc(C(F)(F)F)ccc4[nH]3)s2)cc1.O=C(O)C(F)(F)F [TCMDC-132745],-79.18
5,CCC(C)NC(=O)CN1CN(c2ccccc2)C2(CCN(C(=O)c3ccc4ccccc4c3)CC2)C1=O (stereo not drawn) [TCMDC-125174],-36.87
6,O=C(Nc1cccc([N+](=O)[O-])c1)Nc1cccc(C(F)(F)F)c1 [TCMDC-123674],-87.02
7,COc1ccc(-c2ccc(CNC(=O)c3ccc(Cl)cc3)c(F)c2)cc1CN1CCCN(C)CC1 [TCMDC-133369],-6.152
8,OC1(C(F)(F)F)CC(c2ccccc2)=NN1c1nncc(-c2ccccc2)n1 (centres unmarked) [TCMDC-123864],70.72
9,O=C(O)c1cccc2c(-c3ccncc3)cccc12 [TCMDC-139219],9.999
10,CN1CCCC(CN2CCN(Cc3cccc(-c4ccc(-c5nc6ccccc6[nH]5)cc4)c3)CC2)C1 (centres unmarked) [TCMDC-133888],60.97
11,CC(C)(C)c1ccc(-c2csc(NC(=O)CC(c3ccccc3)c3ccccc3)n2)cc1 [TCMDC-124604],-3.611
12,Cn1cncc1C(=O)Nc1cccc(-c2ccc(-c3nc4ccccc4[nH]3)s2)c1 [TCMDC-137055],40.39
13,N#Cc1ccc(CN2CCCN(Cc3cccc(NC(=O)c4ccc(Cl)c(Cl)c4)c3)CC2)cc1 [TCMDC-141823],-56.24
14,COc1ccc(-c2cccc(NC(=O)c3ccc(C#N)cc3)c2)cc1CN1CCCC1 [TCMDC-132611],11.39
15,O=C(Cn1c(CCc2cccc(F)c2F)cc(=O)c2ccccc21)N(CCN1CCCCC1)Cc1ccc(-c2ccc(C(F)(F)F)cc2)cc1 [TCMDC-141142],-28.19
16,O=C(Nc1cc(Cl)ccc1Cl)N[C@H]1CCN(CCCCCNC(=O)C2CC2c2ccc(Cl)c(Cl)c2)C1 (some centres unmarked) [TCMDC-136265],55.1
17,Fc1cccc(COc2ccc(Nc3ncnc4ccc(-c5nnc(C(F)(F)F)o5)cc34)cc2Cl)c1 [TCMDC-138162],-34.34
18,Cc1ccc(Cn2c(N3CCC(C(=O)NCc4cccs4)CC3)nc3ccccc32)cc1 [TCMDC-124400],16.64
19,CCC(C)NS(=O)(=O)c1ccc2nc(Nc3cccc(SC)c3)n(C(C)C(C)C)c2c1 (centres unmarked) [TCMDC-136237],-59.9
20,CCNc1cc(C(=O)N[C@@H](Cc2ccccc2)[C@H](O)CNCCC(C)(C)C)c(F)c(N2CCCCS2(=O)=O)c1 [TCMDC-135165],62.14
21,CCCCCCCN1CC[C@@H](CCCc2ccnc3ccc(OCCN4CCOCC4)cc23)[C@@H](CC)C1 [TCMDC-139815],43.2
22,Cc1ccc2c(c1)c(C1CCN(C(=O)c3ccc([N+](=O)[O-])o3)CC1)cn2C [TCMDC-124787],93.47
23,Cc1cc(OCC2CCCN(c3ncc(C(=O)NC4CC4)cc3Cl)C2)ccc1F (centres unmarked) [TCMDC-134314],18.53
